Screens from PubChem BioAssay.
Only some compounds are listed: those with a hit (about 5.1% of all), similar ones and a draw of the others.
DNA Pol III inh = blocks replication by bacterial DNA polymerase III holoenzyme | reconstituted DNA polymerase III holoenzyme replication, biochemical | Potency, µM (series often up to 57.1 µM), inactives show top-dose activity change, negative = inhibition | 0.25% of 71,000 active; also: % is scaled to controls: 0 for no effect and ±100 for the full control effect
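Reconstituted *E. coli* holoenzyme (0.35 nM Pol III, 1 nM beta, 154 nM SSB, 2 nM primase) was preincubated with compound for 15 min at RT. Synthesis on 1.4 nM ssM13Gori ran 35 min, then was stopped with PicoGreen/EDTA and read as dsDNA fluorescence.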
TSHR agonist = agonists of human thyroid stimulating hormone receptor; Potency, µM (doses to about 57.1 µM), without a hit: at the top dose activation, most hits filed as activators; AID 926; HEK293-CNG-TSHR cells (CNG channel as cAMP sensor), membrane potential dye, cAMP; 0.48% of 73,000 active; active = well fitted activation curve with a large enough effect in the main read-out, with a control signal flat, not every such curve was filed as active; inconclusive = small, poorly fitted or top-dose-only effect, or a change in a side signal; inactive = no such curve, though single readings can be large or run the other way; % of control where 0% means no effect;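 also: the control signal comes from parental cells without the receptor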
Target sequence (P16473 whole entry, looked up): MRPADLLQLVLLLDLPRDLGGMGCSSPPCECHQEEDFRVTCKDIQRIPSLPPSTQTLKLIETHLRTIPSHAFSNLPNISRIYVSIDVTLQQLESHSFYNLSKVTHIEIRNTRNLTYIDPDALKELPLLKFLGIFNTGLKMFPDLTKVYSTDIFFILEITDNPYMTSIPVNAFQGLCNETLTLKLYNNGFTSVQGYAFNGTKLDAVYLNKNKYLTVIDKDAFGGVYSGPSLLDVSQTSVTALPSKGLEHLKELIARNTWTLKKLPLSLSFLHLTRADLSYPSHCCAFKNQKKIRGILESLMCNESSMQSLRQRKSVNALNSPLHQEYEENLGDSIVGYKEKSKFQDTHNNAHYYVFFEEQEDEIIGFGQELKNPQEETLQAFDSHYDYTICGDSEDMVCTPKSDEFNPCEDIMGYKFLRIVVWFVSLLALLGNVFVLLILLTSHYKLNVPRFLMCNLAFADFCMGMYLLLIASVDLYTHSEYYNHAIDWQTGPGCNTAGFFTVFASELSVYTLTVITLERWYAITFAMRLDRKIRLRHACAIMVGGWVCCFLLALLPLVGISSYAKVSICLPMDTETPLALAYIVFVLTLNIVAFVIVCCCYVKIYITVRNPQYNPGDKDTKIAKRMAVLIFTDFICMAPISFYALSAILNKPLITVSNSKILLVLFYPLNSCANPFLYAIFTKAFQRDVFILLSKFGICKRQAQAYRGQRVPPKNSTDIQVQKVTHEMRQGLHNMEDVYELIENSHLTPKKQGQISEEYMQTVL
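cAMP rise detected as CNG-channel membrane depolarization by fluorescent dye (emission 590 nm), 30 min after compound, following 60 min dye loading containing 100 uM RO 20-1724 at room temperature. Cells: TSHR/CNG HEK 293, with parental CNG HEK 293 as control.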
HEK293 cAMP ctrl = parental HEK293 cAMP activation (counter-screen); parental HEK293 CNG cAMP sensor, membrane potential fluorescence; AID 938; Potency, µM (highest dose often 57.1 µM), for the others: at the highest dose activation, usual class: activators; 2.5% of 73,000 active; also: % of control where 0% means no effect; nearly all actives have a fitted effect of over 55% in size
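Counterscreen for endogenous-receptor signalling: CNG-channel HEK 293 cells report cAMP rise by membrane depolarization. After 60 min dye equilibration with 100 uM RO 20-1724, compounds incubated 30 min before bottom-read fluorescence at 590 nm.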
Hsp90 Hop PPI = changes Hsp90-Hop TPR2A binding signal, up or down | AlphaScreen TPR2A-His6 binding biotin-Hsp90 C-terminal peptide | Potency, µM (highest dose often 57 µM), for the others: at the highest dose activity change, negative = inhibition | 0.44% of 71,000 active | AID 595; active = well fitted curve in either direction with a large enough effect; inconclusive = small, poorly fitted or top-dose-only effect, or another doubt; also: % is scaled to controls: 0 for no effect and ±100 for the full control effect
Tau fil binding = binds recombinant human tau filaments. P10636. recombinant tau filaments, thioflavin S fluorescence, 15 h; filaments grown with octadecylsulfate alongside compound. Potency, µM (series often up to 57.1 µM), without a hit: at the highest dose activity change, negative = inhibition. 2% of 71,000 active;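 also: % is scaled to controls: 0 for no effect and ±100 for the full control effect; actives lower thioflavin S fluorescence by blocking filaments or displacing dye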
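Thioflavine S fluorescence (ex 450, em 510 nm) reports filaments formed from 1 uM human tau plus 30 uM ODS over 15 h at 37 C (10 mM HEPES pH 7.4, 100 mM NaCl, 5 mM DTT); compounds displacing dye or blocking filaments lower signal.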
* marks the source's active call; other numbers are inactive results; u = inconclusive; x = no result shown; [ ] = another dose, or the depositor's remark. Unless noted, calls follow the shape of the dose curve; as a rule, active = well fitted curve in the direction sought with a large enough effect; inconclusive = small, poorly fitted or top-dose-only effect, or another doubt; inactive = no such curve, though single readings can be large; an effect the other way counts as inactive or inconclusive. Potency is read from the fitted curve at half-maximal effect.

SMILES | DNA Pol III inh | TSHR agonist | HEK293 cAMP ctrl | Hsp90 Hop PPI | Tau fil binding
Cc1ccc(-c2cc(-c3ccc(F)cc3)nc(N)c2C#N)o1 | -4% | 6% | 8% | -3% | 0%
Cc1cnc(CNc2ccnc(-c3ccccc3CN(C)C)n2)cn1 | 1% | 5% | 2% | -10% | 0%
Cc1cccc2cc(CN(Cc3nnnn3Cc3ccco3)C3CCCC3)c3nnnn3c12 | -1% | u | 10µM* | -1% | 63%
CCOC(=O)c1sc(NC(=O)CSc2nnc(Cc3ccccc3)o2)c(C#N)c1C | -3% | 6% | 5% | -8% | 20µM*
Cc1nc(N2CCC(C)CC2)c2oc3ccccc3c2n1 | -7% | u | 25µM* | 6% | 44%
Cc1ccc(C2C=C(c3ccc4c(c3)OCO4)Nc3ncnn32)cc1 (stereo not drawn) | 4% | x | 26% | -1% | 146%
CCOC(=O)N1CCN(c2nc3ccccc3nc2C(C#N)S(=O)(=O)c2ccc(C)cc2)CC1 (stereo not drawn) | -11% | 7% | 5% | -2% | 17%
CCNc1ncc2ncc(=O)n(C)c2n1 | -5% | -4% | 9% | -4% | -2%
Cc1noc(C)c1COC(=O)c1cccc(S(=O)(=O)N2CCCCCC2)c1 | u | u | 20µM* | 11% | -8%
COc1cccc(-c2cncnc2NCc2ccccc2)c1 | -4% | u | u | u | -6%
COc1ccccc1N1CCN(S(=O)(=O)c2ccc3c4c(cccc24)C(=O)N3C)CC1 | 5% | -1% | -3% | 4% | 25µM*
O=S(=O)(c1ccccc1)N1CCC2(CCN(Cc3ccccc3)CC2)CC1 | 1% | -2% | -2% | -5% | 8%
COc1ccc(-c2csc(N(CC3CCCO3)C(=O)c3cccs3)n2)cc1 (stereo not drawn) | 1% | u | 16µM* | 21% | 10%
CO[C@H]1COC(=O)[C@H](C)NC(=O)C/C=C\[C@@H](C)[C@@H](NS(=O)(=O)c2ccc(C)cc2)COC(=O)C/C=C\[C@@H]1C | x | -4%[11.4 µM] | -1%[11.4 µM] | x | x
Cc1c(N=c2c(=O)c3ccccc3c2=O)c(=O)n(-c2ccccc2)n1C | -10% | 5% | 9% | -7% | 16µM*
O=C(Nc1cccc(N2CCCC2)c1)c1cccs1 | -3% | -30% | -21% | -17% | 13µM*
O=C(Oc1ccccc1)N1CCC2(CC1)CCN(c1ccncc1)CC2 | -5% | u | 7.9µM* | 2% | 46%
Cc1ccccc1OCCCC(=O)Nc1ccc(N2CCOCC2)cc1 | 3%[11.4 µM] | 15%[11.4 µM] | 22%[11.4 µM] | -16%[11 µM] | 3.2µM*
Cn1cccc1C(=O)N1CCC[C@@]2(CCN(C(c3ccccc3)c3ccccc3)C2)C1 | 8% | u | 10µM* | -18% | -1%
CN(C)CCCNC(=O)c1ccc(-c2ccccc2)cc1 | 2% | 12% | 18% | u | -22%
N#Cc1nc(-c2ccco2)oc1N1CCN(c2cccc(Cl)c2)CC1 | -4% | u | 20µM* | u | 28%
CCOc1cc(CN2CCN(c3cccc(C(F)(F)F)c3)CC2)ccc1O | -2% | 15% | 28% | -5% | 16%
CCCCNC(=O)c1cc2c(=O)n3cccc(C)c3nc2n(Cc2ccccc2)c1=N | -1% | u | -78% | -4% | 0.2µM*
CC(NC(=O)CC1Nc2ccccc2NC1=O)c1ccccc1 (stereo not drawn) | -2% | 1% | 1% | 0% | -1%
O=C(Nc1ccc(Nc2ccccc2)cc1)N1CCOCC1 | -6% | -1% | -1% | -8% | 16µM*
SMILES | DNA Pol III inh | TSHR agonist | HEK293 cAMP ctrl | Hsp90 Hop PPI | Tau fil binding
CC(C)(C)n1nnnc1C(c1cccs1)N(Cc1ccccc1)Cc1ccco1 (stereo not drawn) | -4% | u | 16µM* | 20% | -10%
CC1=C(C(=O)OCc2ccc3c(c2)OCO3)C(c2ccc(Cl)cc2)NC(=O)N1 (stereo not drawn) | -1% | 32µM* | 18% | -4% | 8%
Cc1ccc2oc3c(c(=O)c2c1)C(c1cccc(O)c1)N(c1ccccn1)C3=O (stereo not drawn) | 6% | -5% | 0% | -7% | 13µM*
COc1ccc(NC(=O)c2cnn3c(C(F)(F)F)cc(-c4ccco4)nc23)cc1OC | 1µM* | -4%[11.4 µM] | -2%[11.4 µM] | -11%[11 µM] | 0.4µM*
O=C1CC[C@](CCc2nc3ccccc3[nH]2)(c2ccccc2)C(=O)N1 | -10%[11.4 µM] | 4%[11.4 µM] | 5%[11.4 µM] | 8%[11 µM] | 7%[11.4 µM]
N#Cc1nc(COc2cccc(Cl)c2)oc1N1CCCC1 | 3% | u | 13µM* | u | 20%
O=C1NC(=O)C(CC(=O)N(Cc2ccco2)C2(C(=O)NC3CCCC3)CCCCC2)N1 (stereo not drawn) | 1% | u | u | -5% | 2%
O=C(O)COc1ccc2occ(C(=O)c3ccccc3)c2c1 | -5% | -13% | 7% | -4% | -3%
Cc1ccc(OCC(=O)Nc2ccc(-c3nc4ncccc4o3)cc2)c(C)c1 | -3% | 16µM* | 29% | -3% | 107%
COCCn1c(=O)c(-c2ccc(Cl)cc2)nc2cnc(Oc3ccccc3)nc21 | -3% | u | u | 0% | -6%
c1ccc(-c2nn3c(-c4ccco4)nnc3s2)nc1 | -4% | 4% | 6% | -10% | -24%
O=S(=O)(Nc1cccnc1)c1ccc(C2CCCCC2)cc1 | 6% | u | 25µM* | 1% | -3%
CC1Cc2c(COc3ccccc3)nc3c(c2CO1)CN(CCOc1ccccc1)CC3 (stereo not drawn) | x | 10%[11.4 µM] | 5%[11.4 µM] | x | x
CCNc1ncc2nc(-c3cc(F)cc(F)c3)c(=O)n(CCOC)c2n1 | -7% | 3% | 10% | 0% | 38%
CCc1c2c(nc3c(C(C)C)cccc13)-c1cccc(=O)n1C2 | -10% | u | 25µM* | u | 174%
O=C1CC(Cc2ccccc2)C(=O)N1CCCn1ccnc1 (stereo not drawn) | -4% | -8% | -2% | 0% | 9%
O=C(O)c1cccc(C[C@H](Br)C(=O)O)c1 | -8%[11.4 µM] | -2%[11.4 µM] | 10%[11.4 µM] | -5%[11 µM] | 1%[11.4 µM]
O=C(c1ccc(C23CC4CC(CC(C4)C2)C3)o1)N1CCOCC1 | -7% | 13µM* | 19% | -9% | -2%
CCC(=O)Nc1cccc(NC(=O)c2cc3ccccc3o2)c1 | -5% | 14% | 8% | -2% | 4%
Oc1ccc2ccccc2c1Cc1c(O)ccc2ccccc12 | -11%[11.4 µM] | 6%[11.4 µM] | 19%[11.4 µM] | u | -3%[11.4 µM]
COc1ccc(C(=O)N2CCC[C@@]3(CCN(Cc4ccccc4OC)C3)C2)cc1 | -8% | u | 16µM* | -2% | 9%
N#CCCn1c(=O)c(-c2ccc(Cl)cc2)nc2cnc(Nc3ccccc3)nc21 | -7% | -12% | 6% | -5% | 405%
COc1ccc2c(c1)c(=O)c(Br)c(C)n2Cc1ccccc1 | -2% | u | 32µM* | 26% | 92%
N#Cc1nc(-c2ccco2)oc1N1CCc2ccccc2C1 | 2% | u | 25µM* | u | -10%
C=CCOC(=O)C(C(C)=O)C(NC(=O)OC)c1ccco1 (stereo not drawn) | x | -5%[11.4 µM] | 3%[11.4 µM] | x | x
